SARS 3CLpro inh: SARS-CoV 3CLpro protease inhibitors, primary screen, biochemical, quenched FRET | Replicase polyprotein 1ab (Severe acute respiratory syndrome coronavirus), P0C6X7 | recombinant SARS-CoV 3CLpro, quenched FRET peptide cleavage | inhibition, % at 6 µM | 290,000 compounds, 0.14% hits | AID 1706, 2009; in the data active = inhibition above about 12%
FadD28 binding: inhibitors of FadD28 bisubstrate probe binding, primary screen, biochemical, fluorescence polarization, single point; Mycobacterium tuberculosis FadD28 fatty-acid-AMP ligase; inhibition, % at 12.5 µM; 360,000 compounds, 0.22% hits; AID 588549, 2011; in the data active = inhibition above about 8.5%, passing the limit was not always enough
GDH-TPI counter: GDH-TPI coupling enzyme inhibitors, primary screen, artefact control for M. tuberculosis FBA inhibitor project, biochemical, absorbance, full deck | inhibition, % at 4.8 µM | GDH-TPI coupled enzyme counterscreen, NADH absorbance | 360,000 compounds, 1.2% hits | AID 588335, 2011; in the data active = inhibition above about 30%;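 note: 0% = DMSO wells and 100% = wells lacking the enzyme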
Mtb FBA inh: Mtb FBA enzyme inhibitors, primary screen, biochemical, fluorescence, strain H37Rv; 360,000 compounds, 2.3% hits; purified M. tuberculosis FBA, fluorescence read-out; Fructose-bisphosphate aldolase (Mycobacterium tuberculosis (strain ATCC 25618 / H37Rv)), …; inhibition, % at 1 µM; in the data active = inhibition above about 27%;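 note: 0% = vehicle and 100% = reference inhibitor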
Target sequence (P9WQA3 whole entry, looked up): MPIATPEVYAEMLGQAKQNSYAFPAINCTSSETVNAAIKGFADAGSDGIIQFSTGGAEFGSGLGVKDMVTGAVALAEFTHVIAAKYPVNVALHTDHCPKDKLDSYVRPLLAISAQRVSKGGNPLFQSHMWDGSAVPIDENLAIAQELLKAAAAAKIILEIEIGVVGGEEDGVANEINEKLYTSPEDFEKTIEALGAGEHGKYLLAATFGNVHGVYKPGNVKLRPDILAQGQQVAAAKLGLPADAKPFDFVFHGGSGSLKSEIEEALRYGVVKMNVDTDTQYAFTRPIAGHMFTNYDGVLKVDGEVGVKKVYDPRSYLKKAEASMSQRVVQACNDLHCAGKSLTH
BioA inh: M. tuberculosis BioA enzyme inhibitors, primary screen, biochemical, plate reader, single point, HTS | purified M. tuberculosis BioA enzyme | inhibition, % at 9.99 µM | 360,000 compounds, 0.096% hits | AID 602481, 2012; in the data active = inhibition above about 40%
* marks the source's active call; other numbers are inactive results; . = no result given; + = active, no number. In the library only some 3.1% were active in any assay of this set; here they are far more common.

SMILES | SARS 3CLpro inh | FadD28 binding | GDH-TPI counter | Mtb FBA inh | BioA inh
N#Cc1c(N)n(-c2cccc(C(=O)O)c2)c2nc3ccccc3nc12 | -4 | 1 | 43* | + | -3
Cc1noc(C)c1S(=O)(=O)Nc1ccc2c(c1)C(=O)N([C@@H](C)CO)C[C@@H](C)[C@@H](CN(C)C(=O)NC1CCCCC1)O2 | . | . | . | . | -2
Cc1ccc(NC2=C([N+](=O)[O-])CS(=O)(=O)C2)cc1 | 1 | 0 | 17 | 0 | .
Cc1ccc(-c2c(C(=O)N/N=C/c3ccc4c(c3)OCO4)nnn2-c2nonc2N)cc1 | 0 | -1 | 43* | 4 | -2
COc1ccc(CNC(=O)Nc2ccc3c(c2)c(=O)n(C)n3Cc2cc(C)cc(C)c2)cc1 | . | -2 | 11 | 168* | -1
CSc1nc(SCC(=O)NCc2ccco2)c2c3c(sc2n1)COC(C)(C)C3 | 0 | -1 | 36* | 18 | -2
NCC[C@H]1CC[C@H](NS(=O)(=O)Cc2ccccc2)[C@@H](CO)O1 | . | . | . | . | -4
CC(/C=C/c1ccco1)=N/NC(=O)c1ccccc1Cl | 2 | 0 | 32* | -1 | -1
COc1ccc(-c2nnc3ccc(SCC(=O)NCc4ccco4)nn23)cc1OC | -2 | -1 | 2 | -1 | .
CCC(=O)NC[C@@H]1[C@H](c2ccc(C3=CCCC3)cc2)[C@@H](CO)N1C(=O)C1CC1 | . | . | . | . | 3
CCNC(=O)C[C@H]1CC[C@H](NC(=O)C2CCOCC2)[C@H](CO)O1 | . | . | . | . | 0
CCCCCCCCCCCCCCCC[n+]1ccccc1 | . | 32* | 4 | 0 | 24
Nc1nc2ccccc2n1C(=O)c1cccs1 | -2 | -1 | 61* | 2 | -2
COc1ccc(/C=N/NC(=O)c2ccc(COc3ccccc3Cl)o2)cc1 | -3 | -2 | 25 | 1 | -3
O=C(CS(=O)(=O)c1ccccc1)Nc1nc(-c2ccc(F)cc2)cs1 | -1 | -3 | 4 | 1 | .
CNC(=S)N/N=C/c1c(C(=O)OC)cnn1-c1ccc(F)cc1F | 1 | -3 | 46* | -2 | 0
CO[C@H]1CN(C)C(=O)c2ccc(NC(C)=O)cc2OC[C@@H](C)N(Cc2cccc(F)c2)C[C@H]1C | . | . | . | . | 5
O=c1c(-c2ccccc2)c(O)nc2ccccn12 | -5 | -2 | 18 | 7 | .
CN(C)CCCNc1c2ccccc2nc2ccccc12 | 1 | -1 | 7 | 177* | 0
C[C@H](CO)N1C[C@H](C)[C@@H](CN(C)C(=O)c2ccncc2)Oc2ncc(C3=CCCCC3)cc2C1=O | . | . | . | . | 2
C[C@H](CO)N1C[C@H](C)[C@@H](CN(C)C(=O)NC2CCCCC2)Oc2c(NC(=O)Nc3cccc4ccccc34)cccc2C1=O | . | . | . | . | 1
COc1ccccc1C=NNC(=O)C(=O)NN=Cc1ccccc1OC | . | -3 | 34* | 3 | 0
CN(C)/C=C1/C=C(c2ccccc2)OC1=O | -3 | -1 | 33* | 2 | -2
C[C@@H](O)C#Cc1ccc([C@@H]2[C@@H](CO)N3CCCCN(CC4CC4)C[C@H]23)cc1 | . | . | . | . | -1
COc1ccc(CN(C)C[C@H]2Oc3ccc(NC(=O)Nc4ccccc4)cc3CC(=O)N([C@@H](C)CO)C[C@@H]2C)cc1 | . | . | . | . | 0
SMILES | SARS 3CLpro inh | FadD28 binding | GDH-TPI counter | Mtb FBA inh | BioA inh
c1ccc(-c2oc3ncnc(NCCCn4ccnc4)c3c2-c2ccccc2)cc1 | 0 | -15 | 6 | 51* | 3
CN(C)c1ccc(C(=O)Nc2nc3c(s2)CCCC3)cc1 | -2 | -3 | 37* | 2 | 0
Cc1noc(C)c1NC(=O)Nc1ccc2c(c1)CC(=O)N([C@H](C)CO)C[C@H](C)[C@H](CN(C)Cc1ccccc1)O2 | . | . | . | . | -1
Cc1cc(-c2nc3ncccc3o2)ccc1N | -4 | 0 | 45* | + | 0
CCOC(=O)C1=C(C)Nc2sc(C(=O)c3ccc(OC)cc3)c(N)c2C1c1ccc(C(=O)OC)cc1 (configuration not stated) | 3 | 0 | 16 | 4 | -2
CN(C(=O)CSc1nc2ccc([N+](=O)[O-])cc2s1)C1CCS(=O)(=O)C1 (configuration not stated) | 3 | -3 | 34* | 0 | .
CNC[C@@H]1OCCCC[C@@H](C)Oc2ccc(NC(=O)C3CCCCC3)cc2C(=O)N([C@H](C)CO)C[C@@H]1C | . | . | . | . | 2
COc1ccc(-c2cc(-c3ccc(O)cc3)nc(N)c2C#N)cc1 | 4 | -5 | 4 | 49* | 1
Cc1ccc(NC(=O)CN2C(=O)S/C(=C\c3cc(C)n(-c4ccc(C(=O)O)cc4)c3C)C2=O)cc1 | 0 | 60* | 17 | 0 | 3
CNc1oc(/C=C/c2cccc(OC)c2)nc1C#N | -5 | 1 | 28 | + | 5
COc1cc(OC)c2ccc(=O)oc2c1 | . | -3 | 13 | + | -1
CC(C)(Cl)C1Cc2cc3ccc(=O)oc3cc2O1 (configuration not stated) | 2 | 0 | 26 | 167* | 2
C[C@@H]1CN([C@H](C)CO)C(=O)c2cc(C3=CCCC3)cnc2O[C@H]1CN(C)C(=O)CN(C)C | . | . | . | . | -2
CC(C)C1Nc2c(O)cc(Cl)c([N+](=O)[O-])c2C2C=CCC21 (configuration not stated) | 7 | 25* | 5 | -6 | 4
Cc1cc(=O)oc2cc(OCC(=O)Nc3ccc4[nH]c(=O)[nH]c4c3)ccc12 | . | -3 | -8 | 0 | 7
O=C(Nc1cccc(-c2nc3ccccc3[nH]2)c1)c1cccc(NC(=O)c2ccco2)c1 | -3 | 17* | 7 | 2 | -1
CCc1cc2c(COC(=O)c3cc(S(=O)(=O)N4CCOCC4)ccc3F)cc(=O)oc2cc1O | . | -3 | 2 | 25 | -1
O=c1[nH]c(=S)c2c(n1-c1ccccc1)CCC2 | -11 | 0 | 35* | -2 | 0
COCC(=O)N(C)C[C@H]1Oc2ncc(-c3ccc(C)cc3)cc2C(=O)N([C@H](C)CO)C[C@@H]1C | . | . | . | . | 2
CO[C@H]1CN(C)C(=O)c2cc(NS(C)(=O)=O)ccc2OC[C@@H](C)N(CC2CCCCC2)C[C@@H]1C | . | . | . | . | 3
